A short description of assay [1]: qHTS assay to identify small molecule agonists of the constitutive androstane receptor (CAR) signaling pathway - cell viability counter screen (AID 1224836). Note: nearly all actives have a fitted effect of over 45% in size. Note: potency is the fitted concentration of half-maximal effect. The method in brief:
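Fluorescence from CellTiter-Fluor indicates live cells after 23 h exposure. The human hepatoma line expresses hCAR and a CYP2B6-2.2kb reporter. Incubation medium contains 0.75 uM PK11195 (final).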
Background: In qHTS, concentration-response curves come from the screen itself.

The nature of assay [2]: qHTS assay to identify small molecule antagonists of the constitutive androstane receptor (CAR) signaling pathway - cell viability counter screen (AID 1224837). Note: nearly all actives have a fitted effect of over 45% in size. Note: potency is the fitted concentration of half-maximal effect. The method in brief: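 Viability was measured with CellTiter-Fluor in a HepG2 line carrying stably transfected hCAR and a CYP2B6-2.2kb construct. Cells were exposed for 23 hr at 37 C to 15 compound concentrations with 50 nM CITCO as agonist.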

Assay [3] is described as follows: qHTS assay to identify small molecule antagonists of the estrogen related receptor signaling pathway with the pleiotropic PPARgamma coactivator (PGC) from Tox21 10K library - cell viability counter screen (AID 1224840; active = well fitted cell-killing curve with a large enough effect in the repeat runs, not every such curve was filed as active; note: nearly all actives have a fitted effect of over 40% in size; note: potency is the fitted concentration of half-maximal effect). The method in brief: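 Multiplexed viability counter screen in the PGC/ERR cell line: cells treated with DMSO-dissolved compounds for 17.5 hours at 37 C, then viability measured as CellTiter-Fluor fluorescence.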

The nature of assay [4]: qHTS assay to identify small molecule antagonists of the estrogen related receptor signaling pathway with the pleiotropic PPARgamma coactivator (PGC) from Tox21 10K library (AID 1224841; call rule not given here; note: actives are mostly falling curves and most rising ones were filed inactive; nearly all actives have a fitted effect of over 50% in size; note: potency is the fitted concentration of half-maximal effect). In outline:
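Steps: plate 2,000 PGC/ERR cells per well; incubate 6 h at 37 C with 5% CO2; transfer compounds from DMSO stocks by pin tool; incubate 18 h at 37 C; add One-Glo; measure luminescence 30 min later.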

Assay [5] in a line: qHTS assay to identify small molecule agonists of the estrogen related receptor signaling pathway with the pleiotropic PPARgamma coactivator (PGC) from Tox21 10K library (AID 1224842). Note: nearly all actives have a fitted effect of over 15% in size. In outline: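 PGC/ERR reporter cells (NTP line) were seeded 2,000 per well, rested 6 h at 37 C/5% CO2, then pin-dosed with compounds in DMSO for 18 h at 37 C; luciferase read by One-Glo luminescence after 30 min at room temperature.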

Assay [6] deals with Thyrotropin receptor (Homo sapiens) (UniProt P16473). The assay can be described thus: qHTS assay to identify small molecule agonists of the thyroid stimulating hormone receptor (TSHR) signaling pathway (AID 1224843; calls by dose curve; note: nearly all actives have a fitted effect of over 45% in size; note: potency is the fitted concentration of half-maximal effect). The method in brief:
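Compounds are titrated over 15 concentrations, in triplicate, onto TSHR-HEK293 cells seeded at 800/well. Plates sit 30 min at room temperature before cAMP-d2 and anti-cAMP cryptate are added; signal is read after a further hour.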

Assay [7] is described as follows: qHTS assay to identify small molecule agonists of H2AX (AID 1224845; active = well fitted activation curve with a large enough effect in the signal ratio in the repeat runs, not every such curve was filed as active; the % refers to the signal ratio; note: potency is the fitted concentration of half-maximal effect). The method in brief: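 Wild-type CHO-K1 cells plated overnight, then exposed 3 hr at 37C to compounds at 15 concentrations (0.76% DMSO). Lysed, then HTRF anti-pH2AX(S139)-cryptate/anti-H2AX-d2 detection after 24 hr at room temperature; emissions 665 and 620 nm.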
Assay [8] is described as follows: qHTS assay to identify small molecule agonists of H2AX - cell viability counter screen (AID 1224847; calls by dose curve; note: top concentration of the series differs between compounds; nearly all actives have a fitted effect of over 30% in size). The method in brief: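 Viability of CHO-K1 (wild type) cells after 3 hr compound exposure was measured by CellTiter-Glo luminescence.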
A short description of assay [9]: qHTS assay to identify small molecule antagonists of the estrogen related receptor (ERR) signaling pathway from Tox21 library (AID 1224848). Note: nearly all actives have a fitted effect of over 50% in size. Note: potency is the fitted concentration of half-maximal effect. In outline: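 First, 2,000 ERR cells per well were plated and held 6 h at 37 C/5% CO2. Next, compounds in DMSO were pinned in and left 18 h at 37 C. Finally, ONE-Glo was added and luminescence read after 30 min at room temperature.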

Assay [10] is described as follows: qHTS assay to identify small molecule agonists of the estrogen related receptor (ERR) signaling pathway from Tox21 library (AID 1224849; calls by dose curve; note: nearly all actives have a fitted effect of over 15% in size). The following applies: ERR reporter cell line, ONE-Glo luciferase, 18 h; at 92.4 µM (top of the series) unless noted. In outline: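 Cells carrying the ERR reporter were plated and allowed to settle for 6 h, exposed to library compounds for 18 h at 37 C, then lysed with ONE-Glo and luminescence measured.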

A short description of assay [11]: qHTS RealTime-Glo MT Cell Viability Assay in HepG2 cells - 24 hour (AID 1224867). Note: nearly all actives have a fitted effect of over 50% in size. Note: potency is the fitted concentration of half-maximal effect. The method in brief: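 qHTS, HepG2, 600 cells/well, RealTime-Glo (NanoLuc + prosubstrate) added with cells; 5 h preincubation; DMSO compound addition; 37 C; luminescence at 0/8/16/24/32/40 h.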
A short description of assay [12]: qHTS RealTime-Glo MT Cell Viability Assay in HEK293 cells - 32 hour (AID 1224868). Note: nearly all actives have a fitted effect of over 50% in size. Note: potency is the fitted concentration of half-maximal effect. In outline:
(§1)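 Assay medium contained NanoLuc luciferase plus cell-permeant prosubstrate, added with HEK293 cells at 600 cells/well. After 5 h at 37 C/5% CO2 compounds were added; plates stayed at 37 C for 40 h with serial luminescence reads.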

Assay [13] can be described thus: A CellTox Green Cytotoxicity Assay to monitor cytotoxicity in HEK293 cells - 0 hour (AID 1224869). Note: nearly all actives have a fitted effect of over 50% in size. In outline: (§2)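 Cells (HEK293, 600/well) and dye reagent are dispensed together. After 5 h at 37 C, 23 nL compound is pinned in. Plates stay at 37 C for 40 h with fluorescence read at 0h, 8h, 16h, 24h, 32h and 40h.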
The nature of assay [14]: qHTS RealTime-Glo MT Cell Viability Assay in HepG2 cells - 40 hour (AID 1224870). Note: nearly all actives have a fitted effect of over 50% in size. Note: potency is the fitted concentration of half-maximal effect. The method in brief: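 HepG2 cells mixed with RealTime-Glo MT reagents (NanoLuc plus cell-permeant prosubstrate) were seeded at 600 cells/well, incubated 5 h at 37 C/5% CO2, then pinned with compounds in DMSO; nonlytic luminescence tracked viability during 40 h treatment.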
Assay [15] is described as follows: A CellTox Green Cytotoxicity Assay to monitor cytotoxicity in HEK293 cells - 40 hour (AID 1224871). Note: nearly all actives have a fitted effect of over 45% in size. Note: potency is the fitted concentration of half-maximal effect. The method in brief:
as §2

A short description of assay [16]: qHTS RealTime-Glo MT Cell Viability Assay in HEK293 cells - 16 hour (AID 1224872). Note: nearly all actives have a fitted effect of over 50% in size. Note: potency is the fitted concentration of half-maximal effect. In outline:
as §1

A short description of assay [17]: qHTS assay to identify small molecule agonists of the hypoxia (HIF-1) signaling pathway - cell viability counter screen (AID 1224844; calls by dose curve; note: nearly all actives have a fitted effect of over 50% in size). In outline: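 Cytotoxicity was measured in parallel with the HRE-driven beta-lactamase readout: after 17 hrs of compound exposure at 37C, HRE-bla ME-180 cells received CellTiter-Glo and luminescence was recorded 30 min later.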

The nature of assay [18]: qHTS assay to identify small molecule agonists of the hypoxia (HIF-1) signaling pathway (AID 1224846; active = well fitted activation curve with a large enough effect in the signal ratio in the repeat runs, not every such curve was filed as active; the % refers to the signal ratio). The method in brief: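 Compounds from the Tox21 10K library, dissolved in DMSO, are tested for induction of a hypoxia response element–controlled beta-lactamase reporter in ME-180 cells. Exposure lasts 17 hrs at 37C after a 5 hr settling period, followed by CCF4-AM FRET substrate.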

Where “and” joins values, the source holds several entries; their conditions need not be identical. Equal entries are not always repeated. Unmarked numbers belong to inactive results. Results filed as inconclusive are left out. Calls of active or inactive are those of the source. Unless noted, calls come from the whole dose curve; as a rule, active = well fitted curve in the direction sought with a large enough effect in the repeat runs; inconclusive = weak or mixed curves; inactive = no such curve, though single readings can be large; an effect the other way counts as inactive or inconclusive.
% is set by controls: 0 for no effect and ±100 for the full control effect.

Sequence of Thyrotropin receptor (Homo sapiens) (P16473 whole entry, looked up): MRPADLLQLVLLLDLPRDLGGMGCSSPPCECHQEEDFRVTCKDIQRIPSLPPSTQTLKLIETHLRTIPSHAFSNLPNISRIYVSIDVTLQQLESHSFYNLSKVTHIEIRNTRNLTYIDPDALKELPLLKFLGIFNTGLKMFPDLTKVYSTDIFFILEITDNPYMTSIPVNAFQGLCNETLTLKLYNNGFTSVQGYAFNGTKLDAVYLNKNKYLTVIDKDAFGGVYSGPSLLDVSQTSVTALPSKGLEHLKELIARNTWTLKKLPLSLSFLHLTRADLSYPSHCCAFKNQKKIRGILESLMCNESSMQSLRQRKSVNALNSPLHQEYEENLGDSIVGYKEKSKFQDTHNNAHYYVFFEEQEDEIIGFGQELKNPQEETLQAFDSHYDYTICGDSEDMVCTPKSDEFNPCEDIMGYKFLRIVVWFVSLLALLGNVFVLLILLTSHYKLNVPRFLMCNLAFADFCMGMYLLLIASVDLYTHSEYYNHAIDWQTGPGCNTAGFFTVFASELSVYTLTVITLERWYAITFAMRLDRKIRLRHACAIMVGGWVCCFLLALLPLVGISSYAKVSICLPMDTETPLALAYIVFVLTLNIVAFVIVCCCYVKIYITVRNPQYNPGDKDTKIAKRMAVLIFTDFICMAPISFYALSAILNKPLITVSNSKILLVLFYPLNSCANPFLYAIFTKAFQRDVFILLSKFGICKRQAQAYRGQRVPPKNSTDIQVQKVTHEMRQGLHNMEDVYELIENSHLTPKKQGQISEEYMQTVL

Take `C=CC(=O)OCC(CO)(COC(=O)C=C)COC(=O)C=C`: the Potency in assay [1] is 13.7 µM (active) and 54.5 µM (active); in assay [2], 9.72 µM (active) and 24.3 µM (active); in assay [3], 6.13 µM (active) and 12.2 µM (active); in assay [4], 13.7 µM (active) and 24.3 µM (active); in assay [6] it was 6.13 µM (active) and 9.69 µM (active); in assay [7], 14.2 µM (active). Moreover, the Potency in assay [9] was 8.66 µM (active) and 13.7 µM (active); in assay [11] it was 11 µM (active) and 12.3 µM (active); in assay [12] it was 3.48 µM (active); in [14], 12.3 µM (active) and 19.5 µM (active); in assay [15], 2.76 µM (active) and 9.77 µM (active); in [16], 5.51 µM (active). Moreover, the Potency result in assay [5], in [8] and in assay [13] was “inactive” throughout. Also, in assay [10], the activity change, positive = activation was -68.9% and -80.3%.
In the case of `CC(C)(C)C(=O)OCOC(=O)C1N2C(=O)CC2S(=O)(=O)C1(C)C` (centres undefined), the Potency result in assay [1], in assay [2], in assay [3], in assay [17], in assay [7] and in [18] was “inactive” in each case. The Potency result in [8], in assay [11], in assay [12], in [13], in [14] and in assay [15] was “inactive” each time. For the same compound, the Potency entry in assay [16] is “inactive”.
In the case of `Oc1cccc2cc3cccc(O)c3c(O)c12`, the Potency result in [1], in [2], in [3], in [6], in assay [7] and in assay [8] was “inactive” in each case. In addition, the Potency entry in [11], in assay [12], in assay [13], in assay [15] and in assay [16] was “inactive” each time.
On to `CCOC(=O)O[C@]1(C(=O)OCCl)CC[C@H]2[C@@H]3CCC4=CC(=O)C=C[C@]4(C)[C@H]3[C@@H](O)C[C@@]21C`, for which the Potency result in assay [1], in assay [2], in assay [3], in [7], in assay [8] and in assay [13] was “inactive” each time. Moreover, the Potency entry in assay [14], in assay [15] and in [16] was “inactive” each time.
In the case of `O=C(OCC(COC(=O)c1ccccc1)(COC(=O)c1ccccc1)COC(=O)c1ccccc1)c1ccccc1`, the Potency result in assay [1], in assay [2], in [3], in [4], in [5] and in assay [17] was “inactive” in each case. Further, the Potency result in assay [7], in assay [8], in assay [9], in assay [11], in assay [13] and in [14] was “inactive” each time. Besides, the activity change, positive = activation in [10] was 9.84%. Moreover, the Potency in assay [12] was 48.9 µM (active); in [16] it was 43.6 µM (active).
Regarding `Cc1cc(N)c(S(=O)(=O)O)cc1Cl`, the Potency entry in [1], in assay [2], in [3], in assay [4], in assay [5] and in [17] was “inactive” in each case. Further, the Potency entry in [7], in assay [18], in [8], in assay [9], in [11] and in [12] was “inactive” throughout. The Potency result in assay [13], in assay [14], in assay [15] and in assay [16] was “inactive” throughout. Also, the activity change, positive = activation in assay [10] is 5.22%.
For `CCCCN(CCCC)c1ccc(C(=O)c2ccccc2C(=O)O)c(O)c1`, the Potency result in [1], in [2], in assay [3], in assay [4], in assay [5] and in [6] was “inactive” each time. In addition, the Potency result in [11], in [12], in assay [13], in assay [14] and in [16] was “inactive” throughout. In [9], the Potency is 55 µM (active). Further, the activity change, positive = activation in assay [10] is -39.4%.

The record behind these values is PubChem BioAssay (Tox21).
